Assay results reported in PubChem BioAssay AID1420 (Emory University Molecular Libraries Screening Center, 2008).
Hit rate of the full screen: of about 1,100 compounds, about 65 (6%) were called active. The rule behind the calls is not given here. These entries were drawn from the full list. Measured potencies and affinities stand elsewhere.

Each compound was assayed against Calpain-2 catalytic subunit (Sus scrofa) (UniProt P43367) (assay: m-calpain protease blockers, concentration series – biochemical, fluorogenic peptide substrate, dose response (AID 1420)). Details: purified calpain II, 30 min; series mostly up to 50 µM.
Calpain-2 catalytic subunit (Sus scrofa), sequence (P43367 whole entry, looked up): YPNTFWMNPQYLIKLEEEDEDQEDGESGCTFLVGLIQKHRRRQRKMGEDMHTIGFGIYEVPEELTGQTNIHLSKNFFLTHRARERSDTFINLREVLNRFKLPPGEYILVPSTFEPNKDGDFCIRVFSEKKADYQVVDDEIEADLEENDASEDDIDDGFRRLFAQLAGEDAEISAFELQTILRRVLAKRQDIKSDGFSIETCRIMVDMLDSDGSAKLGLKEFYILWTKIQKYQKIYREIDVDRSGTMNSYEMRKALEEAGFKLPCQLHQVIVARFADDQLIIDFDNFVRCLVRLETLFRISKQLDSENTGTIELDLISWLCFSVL

outcome, inactive:
O=C(NNC(=O)c1cc(OCC(F)(F)F)ccc1OCC(F)(F)F)c1cccc(C(F)(F)F)c1
CN(C)c1cccc(C(=O)OCC(=O)Nc2ccccc2Cl)c1
CCOC(=O)C(C)Oc1ccc(OCc2ccccc2)cc1 (stereo not drawn)
